The values that follow come from ChEMBL document CHEMBL3433997, “St. Jude Leishmania screening dataset” (2016).

What all share (assay type): functional
Assay [1] deals with Solute carrier family 2, facilitated glucose transporter member 1 (Homo sapiens) (UniProt P11166). Nature of the assay: ST_JUDE_LEISH: Cytotoxicity at 2uM final concentration against transgenic Leishmania Mexicana promastigotes LmGLUT1 that are glucose transport deficient and complemented with the human glucose transporter GLUT1. Activity is measured by DNA content using SYBR green in vitro.

In assay [2] the target is Hexose transporter 1 (Plasmodium falciparum) (UniProt O97467). Kind of assay: ST_JUDE_LEISH: Cytotoxicity at 2uM final concentration against transgenic Leishmania Mexicana promastigotes LmPfHT that are glucose transport deficient and complemented with the Plasmodium falciparum hexose transporter. Activity is measured by DNA content using SYBR green in vitro.
The target in assay [3] is Glucose transporter (Leishmania mexicana) (UniProt O61059). Nature of the assay: ST_JUDE_LEISH: Cytotoxicity at 2uM final concentration against transgenic Leishmania Mexicana promastigotes LmGT2 that are glucose transport deficient and complemented with the L. Mexicana glucose transporter 2. Activity is measured by DNA content using SYBR green in vitro.

The structures appear in SMILES notation.

Solute carrier family 2, facilitated glucose transporter member 1 (Homo sapiens), sequence (P11166 whole entry): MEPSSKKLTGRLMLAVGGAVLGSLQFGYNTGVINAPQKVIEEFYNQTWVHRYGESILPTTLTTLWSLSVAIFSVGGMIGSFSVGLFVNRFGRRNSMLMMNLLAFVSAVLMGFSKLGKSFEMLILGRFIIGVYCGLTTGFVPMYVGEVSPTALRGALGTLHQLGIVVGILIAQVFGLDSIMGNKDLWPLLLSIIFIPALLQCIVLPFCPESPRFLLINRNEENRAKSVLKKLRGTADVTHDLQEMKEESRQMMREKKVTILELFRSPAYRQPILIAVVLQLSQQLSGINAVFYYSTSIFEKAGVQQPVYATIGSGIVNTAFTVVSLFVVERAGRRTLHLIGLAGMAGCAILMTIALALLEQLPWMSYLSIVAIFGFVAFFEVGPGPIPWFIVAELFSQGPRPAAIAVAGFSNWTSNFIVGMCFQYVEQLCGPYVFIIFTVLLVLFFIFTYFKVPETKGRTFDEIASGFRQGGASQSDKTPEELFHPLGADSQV

Take `CC(C)CNc1c2c(nc3cnn(-c4c5c(nc6cn[nH]c46)CCCC5)c13)CCCC2`: the inhibition in assay [1] was -3.17%; in assay [2], -1.12%; in assay [3], -2.14%.
As to `Cc1cc(N(C)CCCN(C)C)nc(Nc2ccc(Cl)cc2)n1`, the inhibition in assay [1] was -1.04%; in assay [2] it was 1.73%; in assay [3] it was -0.32%.
For the compound `COc1ccccc1-c1cccc(-c2cccc(NC(=O)c3ccc([N+](=O)[O-])o3)c2)n1`, the inhibition in assay [1] was 11.2%; in assay [2] it was 16.8%; in assay [3] it was 9.06%.
Regarding `OC1CCN(c2cc(-c3ccccn3)nc(-c3ccccn3)n2)CC1`, the inhibition in assay [1] is -1.43%; in assay [2], 2.02%; in assay [3] it was -4.46%.
With `Cc1nc(N)nc(N)c1-c1ccc(Br)c([N+](=O)[O-])c1`, the figures for the inhibition in assay [1], in assay [2] and in assay [3] were 1.12%, 2.99% and 2.4%, respectively.
For the compound `C=CC(C)C1OC(=O)c2cc(OC)cc(OC)c21` (stereo not drawn), the inhibition in assay [1] was 92.2%; in assay [2], 89%; in assay [3], 86.8%.
As for `COc1ccc(-c2csc(C(=O)NC3CCC(N4CCC(c5ccccc5C)CC4)CC3)c2)cc1` (stereo not drawn), the inhibition is 3.25% in assay [1], 4.24% in assay [2] and 3.51% in assay [3].
For `COc1ccc(CNc2ncc(-c3ccsc3)c(-c3nccs3)n2)cc1OC`, the figures for the inhibition in assay [1], in assay [2] and in assay [3] were 0.9%, 0.94% and 2.07%, respectively.
For `CN1CCC(c2c[nH]c3ccc(NC(=O)Nc4ccc(-c5ccncc5)cc4Cl)cc23)CC1`, the inhibition in assay [1] is 1.45%; in assay [2] it was 1.38%; in assay [3], 2.14%.
The matching figures for `Cc1ccc(C)c(S(=O)(=O)Nc2ccc(Br)cc2C(=O)Nc2cccc(C(F)(F)F)c2)c1`: 0.14%, 0.63% and -1.9%.
Consider `CNS(=O)(=O)Cc1ccc(Nc2nccc(Nc3cccc4c3cnn4C(=O)Nc3ccccc3)n2)cc1`, for which the figures for the inhibition in assay [1], in assay [2] and in assay [3] were 4.38%, 3.98% and 3.72%, respectively.
For `Cc1ccc2c(N/N=C/c3cccc([N+](=O)[O-])c3)cc(C)nc2c1`, the inhibition in assay [1] came to 8.19%; in assay [2] it was 4.7%; in assay [3], 3.94%.
As for `O=C(CSc1nc(-c2ccccc2Cl)ns1)Nc1ccc2c(c1)OCO2`, the inhibition was -0.52% in assay [1], -0.45% in assay [2] and -1.67% in assay [3].
With `O=C(C=Cc1ccc(Cl)c(Cl)c1)NCCCCCN1CCC(CCNC(=O)c2cccc3ccccc23)CC1`, the inhibition in assay [1] turned out to be 4.11%; in assay [2], 2.98%; in assay [3], 2.03%.
On to `Cc1[nH]cc(Br)c(=O)c1-c1ccc(Oc2ccc(OC(F)(F)F)cc2)cc1`, for which the inhibition in assay [1] worked out at 3.93%; in assay [2], 4.74%; in assay [3], 4.41%.
Turning to `Cc1cccc2nc(-c3ccc(-c4ccc(C(=O)NCCc5cn(C)cn5)cc4)s3)[nH]c12`, the inhibition was 4.34% in assay [1], 5.34% in assay [2] and 2.6% in assay [3].
Regarding `CCCC1N=C(N)N=C(N)N1c1cccc(C(F)(F)F)c1` (stereo not drawn), the inhibition in assay [1] was determined as 0.83%; in assay [2], 0.06%; in assay [3], 0.06%.
Regarding `Cc1[nH]c2ccccc2c1C(=O)CSc1nn(-c2ccccc2)c(=S)s1`, the inhibition worked out at 5.67% in assay [1], 7.39% in assay [2] and 2.44% in assay [3].
Regarding `COc1cc(Cc2cnc(N)nc2N)ccc1OCc1ccc(-c2ccccc2C#N)cc1`, the inhibition in assay [1] is 0.17%; in assay [2], 0.47%; in assay [3] it was -0.89%.
For the compound `Cc1nc(N)nc(N)c1OCCCOc1ccccc1Br`, the inhibition was 46.9% in assay [1], 61.8% in assay [2] and 43.6% in assay [3].
For the compound `COc1ccc(CN2CCC(CNCc3cccc(-c4ccccc4)c3)CC2)cc1`, the inhibition in assay [1] is 3.34%; in assay [2], 0.46%; in assay [3], 3.8%.
Turning to `C=CCOC(=O)N1CCC(CNCc2ccc(-c3ccc(-c4nc5cc(C(F)(F)F)ccc5[nH]4)cc3)cc2)C1` (stereo not drawn), the results for the inhibition in assay [1], in assay [2] and in assay [3] were 3.5%, -0.38% and 1.41%, respectively.
As for `COc1ccc(Nc2nc(N3CCCC3)c3ccccc3n2)cc1`, the inhibition in assay [1] was 17.6%; in assay [2] it was 19.6%; in assay [3], 14.3%.
Take `CC(C)N(Cc1cnc2nc(N)nc(N)c2n1)c1ccc(Cl)c(Cl)c1`: the inhibition in assay [1] turned out to be 1.77%; in assay [2], 1.12%; in assay [3] it was 1.16%.
For the compound `COc1cc(NC(=O)/C=C/c2cc3ccccc3n2C)ccc1OCCN(C(C)C)C(C)C`, the inhibition in assay [1] was determined as 4.23%; in assay [2], 4.39%; in assay [3], 3.12%.
As for `c1ccc(-c2csc(Nc3nc4cc5c(cc4s3)OCO5)n2)nc1`, the inhibition in assay [1] is 0.62%; in assay [2] it was 0.83%; in assay [3], -1.72%.
As to `CC(=O)Nc1ccc(CN(C)C2CCN(c3cc(NC(=O)c4cccc(C)c4)ccn3)CC2)cc1`, the values for the inhibition in assay [1], in assay [2] and in assay [3] were 2.4%, 3.41% and 2.5%, respectively.
In the case of `CC(=O)Nc1cccc(NC(=O)CSc2ccc(-c3nc4ccccc4[nH]3)cn2)c1`, the results for the inhibition in assay [1], in assay [2] and in assay [3] were 0.84%, -0.63% and -0.27%, respectively.
For the compound `Clc1ccc(Nc2nc(-c3ccccn3)cs2)nc1`, the figures for the inhibition in assay [1], in assay [2] and in assay [3] were 67.7%, 27.3% and 22.7%, respectively.
The matching figures for `COc1cccc(C(=O)NC(c2ccc(Cl)cc2Cl)c2cc(Cl)c3cccnc3c2O)c1` (stereo not drawn): 0.8%, -0.13% and 1.53%.
Regarding `CCC(C)CN1CCN(c2ccc(NC(=O)c3cccs3)cc2)CC1C` (stereo not drawn), the results for the inhibition in assay [1], in assay [2] and in assay [3] were 0.37%, 0.02% and 1.01%, respectively.
In the case of `CCCCN(CCCC)Cc1cc2ccccc2cc1O`, the inhibition in assay [1] was 3.46%; in assay [2], 4.13%; in assay [3], -0.3%.
With `O=C(Nc1ccc(Cl)cc1)c1ccc(CN2CCCN(Cc3cccc(F)c3)CC2)cc1`, the figures for the inhibition in assay [1], in assay [2] and in assay [3] were -0.02%, 5.11% and 3.31%, respectively.
On to `CCC(ON1C(N)=NC(N)=NC1(C)C)c1ccc(Cl)cc1` (stereo not drawn), for which the figures for the inhibition in assay [1], in assay [2] and in assay [3] were 6.11%, 8.81% and 10.4%, respectively.
The matching figures for `CN1CCC(c2cc3c(cc2Br)CCN3C(=O)Nc2ccc(-c3ccncc3)c(Cl)c2)CC1`: 0.33%, 1.09% and 0.25%.
As to `Cc1cc(O)c2c(c1)OC(C)(C)C=C2C1=CCN(Cc2ccccc2)CC1`, the inhibition came out at 5.82% in assay [1], 6.87% in assay [2] and 5.88% in assay [3].
